Tau fibril FP: tau fibrillization inhibition (FP); P10636; K18 P301L tau heparin fibrillization, Alexa594 FP, 6 h; Potency, µM (top dose mostly 57.7 µM), for the others: top-dose activity, negative = inhibition, hits mostly inhibitors; 280,000 tested, 0.39% active; AID 1468; further: potency means the concentration at half of the fitted maximal effect; nearly all actives have a fitted effect of over 55% in size
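Human tau K18 […] P301L fragment, 15 uM unlabeled plus 0.24 uM Alexa 594-labeled tau (final), with compound and 20 uM heparin in 100 mM sodium acetate pH 7; 6 hr at 37 C, then Alexa 594 FP read.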
USP1 inh: USP1/UAF1 (human) deubiquitinase inhibition; O94782; recombinant USP1/UAF1, Ub-Rhodamine cleavage fluorescence; Potency, µM (doses to about 57.1 µM), inactives show at the top dose activity change, negative = inhibition, most hits filed as inhibitors; 390,000 tested, 0.23% active; AID 743255; further: potency means the concentration at half of the fitted maximal effect; nearly all actives have a fitted effect of over 60% in size
Target sequence (O94782 whole entry, looked up): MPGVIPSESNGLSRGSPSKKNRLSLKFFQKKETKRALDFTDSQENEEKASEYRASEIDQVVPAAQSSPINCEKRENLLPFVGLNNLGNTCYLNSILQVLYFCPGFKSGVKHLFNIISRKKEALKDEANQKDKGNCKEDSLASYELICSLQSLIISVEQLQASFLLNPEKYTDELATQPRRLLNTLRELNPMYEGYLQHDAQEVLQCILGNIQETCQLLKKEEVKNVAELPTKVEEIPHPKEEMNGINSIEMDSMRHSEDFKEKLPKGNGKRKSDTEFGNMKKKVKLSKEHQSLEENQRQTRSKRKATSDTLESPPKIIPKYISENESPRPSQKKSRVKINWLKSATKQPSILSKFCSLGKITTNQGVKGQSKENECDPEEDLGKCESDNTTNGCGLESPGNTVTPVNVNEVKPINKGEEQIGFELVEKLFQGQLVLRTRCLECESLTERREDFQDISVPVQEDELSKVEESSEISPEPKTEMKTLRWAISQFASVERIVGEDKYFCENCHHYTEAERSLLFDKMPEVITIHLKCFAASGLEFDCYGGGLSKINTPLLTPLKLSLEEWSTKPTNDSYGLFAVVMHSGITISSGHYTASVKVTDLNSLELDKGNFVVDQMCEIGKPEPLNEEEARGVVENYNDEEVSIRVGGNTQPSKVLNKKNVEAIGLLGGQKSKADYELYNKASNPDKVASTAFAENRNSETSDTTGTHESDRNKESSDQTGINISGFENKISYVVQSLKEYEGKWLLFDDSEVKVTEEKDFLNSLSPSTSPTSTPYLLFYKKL
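High-throughput fluorogenic screen: 1nM USP1/UAF1 complex, Ub-Rho substrate 150nM final, 50mM HEPES pH 7.8 with 0.5mM EDTA, 0.1 mg/ml BSA, 1mM TCEP and 0.01% Tween-20.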
Tau fluor cs: counter-screen for tau fibril formation inhibitors | tau K18 P301L Alexa594 fluorescence, heparin fibrillization | AID 1463 | Potency, µM (doses to about 57.7 µM), inactives show at the highest dose activity change, negative = decrease | 280,000 tested, 0.93% active; further: potency means the concentration at half of the fitted maximal effect; nearly all actives have a fitted effect of over 55% in size
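Human tau K18 P301L (15 uM unlabeled, 0.24 uM Alexa 594-labeled) in 100 mM sodium acetate pH 7 with 20 uM heparin, 6 hr at 37 C. ThT 30 uM added, 1 hr ambient; Alexa 594 FP and total fluorescence read at 555/632 nm.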
Tau fibril ThT: blocks human tau fibril formation measured by thioflavin T. P10636. recombinant tau K18 P301L (four-repeat tau fragment), heparin-induced fibrillization, ThT fluorescence. Potency, µM (doses to about 57.4 µM), for the others: at the top dose activity, negative = inhibition, usual class: inhibitors. 270,000 tested, 2.1% active. AID 1460; further: potency means the concentration at half of the fitted maximal effect; nearly all actives have a fitted effect of over 55% in size
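In this qHTS, human K18 P301L tau is incubated with compound and heparin for 6 hr at 37 C, and Thioflavin T fluorescence then reports fibril load.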
FBPA coupling cs: inhibits coupling enzyme system, counter-screen for aldolase hits; coupling enzyme system counterscreen, AmpLite Red fluorescence; activity change, negative = inhibition, % at 58.2 µM, hits read low; 290,000 tested, 0.67% active; in the data active means activity change below about -30%
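Fluorescence at 525 nm excitation and 598 nm emission measured inhibition of the coupled detection system without aldolase. Compounds (at 57.5 uM final) were preincubated 10 min at room temperature with coupling enzyme reagent before a 20 min substrate/AmpLite Red step.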
Active calls of the source: *; ? = inconclusive; . = not tested or not shown; [ ] = dose if it differs, or a comment. Rows were chosen to be rich in hits. Some 2.3% of all compounds tested hit in one or more screens of this group. Unless noted, the call rests on the fitted dose curve; in most records, active means well fitted curve in the direction sought with a large enough effect; inconclusive means small, poorly fitted or top-dose-only effect, or another doubt; inactive means no such curve, though single readings can be large; an effect the other way counts as inactive or inconclusive. On the % scale 0 is the no-effect control and ±100 the full control effect.

SMILES	Tau fibril FP	USP1 inh	Tau fluor cs	Tau fibril ThT	FBPA coupling cs
Cc1cc2c([nH]c3ccccc32)c2c1OC(C)(C)C=C2	10%	-12%	14µM*[quencher]	?	-7
COc1cccc(C2C3=C(CCCC3=O)Nc3[nH]n(-c4ccccc4)c(=O)c32)c1 (configuration not stated)	9%	-16%	2%	-2%	6
Cc1cccc(S(=O)(=O)c2cn(Cc3ccc(F)cc3)c3cc(N4CCCCC4)c(F)cc3c2=O)c1	-7%	-7%	5%	10%	.
COc1cc(/C=C2\SC(=S)N(NS(=O)(=O)c3ccc(C)cc3)C2=O)ccc1O	6%	-26%	-16%	10µM*	11
Cc1cccc(N2CCN(C(=O)CN3C(=O)COc4ccc(S(=O)(=O)N5CCCC5)cc43)CC2C)c1 (configuration not stated)	-7%	-16%	-13%	?	.
O=S(=O)(Nc1cccc2ncccc12)c1cccs1	-4%	-14%	-20%	-19%	-38*
N#C/C(=C\c1ccc(Oc2ccc(C(F)(F)F)cc2[N+](=O)[O-])cc1)c1nc2ccccc2[nH]1	?	-27%	?	?	.
O=C(Nc1ccc(Cl)c(Cl)c1)Nc1nccs1	14µM*	-10%	?	?	-1
O=C(Nc1cnn(Cc2c(Cl)cccc2Cl)c1)c1ccc([N+](=O)[O-])cc1	?	-18%	25µM*[quencher]	-20%	-3
CC(/C=C1\SC(=S)N(c2ccc(C(=O)O)cc2)C1=O)=C\c1ccccc1	0%[0.0958 µM]	-24%	11%[0.0958 µM]	.	7
COc1ccc(S(=O)(=O)N(C(=O)C(C)C)c2ccc3oc(=O)sc3c2)cc1	-18%	-14%	-23%	?	7
CCNc1ncc2nc(-c3ccc(F)cc3)c(=O)n(-c3ccccc3)c2n1	.	.	.	.	0
Cc1cccc(C(=O)Oc2csc(=S)n2C(=O)c2cccc(C)c2)c1	-15%	-24%	-24%	13µM*	-1
CCn1c(C)cc(/C=C2/SC(=S)NC2=O)c1C	0%	-7%	-27%	13µM*	3
Cc1ccc(CNC(=O)c2c[nH]n3c(=O)c(Cc4ccc(F)cc4Cl)c(C)nc23)cc1	-5%	-24%	?	28µM*	.
CN(C)c1ccc(C(=C2C=CC(=[N+](C)C)C=C2)c2ccc(N(C)C)cc2)cc1	16µM*	.	7.1µM*[quencher]	5µM*	-58*
CCOC(=O)c1ccc(NC(=O)Cn2cnc3sc(C(=O)OCC)c(C)c3c2=O)cc1	-13%	-11%	-15%	-15%	.
N#CC(C#N)=C1C=C2C=C(N3CCCCCC3)CCC2CC1 (configuration not stated)	8%	4µM*	-30%	?	-2
CCOC(=O)N1CC=C2C(C#N)=C(N)C(C#N)(C#N)[C@H](c3ccc(OC(C)C)c(OCC)c3)[C@H]2C1	?	-21%	-18%	?	-5
Cc1c(CN(C)C)c2c(n1Cc1ccccc1)C(=O)c1ccc(Br)cc1-2	13%	-14%	?	16µM*	1
COc1cc2c(cc1OC)C(=O)C(Br)CC2 (configuration not stated)	.	14µM*	.	.	.
O=C(Cn1nc(-c2ccccc2)c2c(c1=O)CCCC2)Nc1ccc(F)c(Cl)c1	?	-8%	?	-17%	.
O=C(NCc1ccccc1Cl)c1ccc(NC(=O)c2nsc3ccccc23)cc1	?	-5%	-26%	2%	.
COC(=O)c1ccc([C@H]2Nc3ccc(S(=O)(=O)Nc4cccc(C)c4)cc3[C@H]3C=CC[C@H]32)cc1	4%	-27%	?	?	.
COc1ccc(C(=O)Nc2cc(OC)c(NC(=O)c3ccco3)cc2OC)cc1	5%	-17%	?	?	-35*
SMILES	Tau fibril FP	USP1 inh	Tau fluor cs	Tau fibril ThT	FBPA coupling cs
Cc1[nH]c2c(ccc3cccnc32)c1C	-1%	?	-19%	?	-14
Cc1c(C(=O)Nc2ccc(Br)cc2F)sc2ncnc(N(C)C3CCCCC3)c12	-2%	-16%	?	?	.
COc1ccc(N2CCN(CCC3Oc4cc([N+](=O)[O-])ccc4NC3=O)CC2)cc1 (configuration not stated)	13%	-6%	?	7.9µM*	1
Cc1cc(O)c(C(C)C)cc1N=Cc1ccc(N(C)C)cc1	.	32µM*	.	.	.
COc1ccccc1/C=C/C(=O)Nc1cccc(S(=O)(=O)N2CCOCC2)c1	.	-23%	.	.	.
Nc1nn(-c2ccccc2)c(N)c1N=Nc1ccc2c(c1)OCO2	3%	?	?	1.8µM*	-2
O=c1cc(-c2ccccc2)[nH]n1-c1ccc([N+](=O)[O-])cc1	5%	-25%	?	13µM*	0
